Screening results: PubChem BioAssay, several laboratories
ABHD5 PLIN5 PPI: blocks binding of human ABHD5 to perilipin-5; inhibition, % at 4 µM; actives 0.78% (n = 360,000); Split G. princeps luciferase complementation, luminescence, 4 h; Q00G26+Q8WTS1;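 active = inhibition above the mean inhibition across every tested compound plus 3 SD, cut at about 22% in these data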
LANA-H2B inh: blocks KSHV LANA binding to histone H2A/H2B. Q9QR71. cell-free LANA-H2A/H2B peptide, fluorescence polarization. inhibition, % (no concentration beside the values). actives 0.6% (n = 320,000); in the data active = inhibition mostly above about 10%, no sharp cut-off; inactive = mostly below about 6.7%
rCAG RNA binder: r(CAG) repeat RNA binding; TO-PRO-1 dye displacement fluorescence; inhibition, % at 3 µM; actives 1.3% (n = 370,000); AID 651821;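 active = inhibition above the plate cutoff, the mean of all test compounds on that plate plus 3 SD, cut at about 35% in these data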;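 also: higher means more dye released from RNA so lower well fluorescence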
ALR H2O2 inh: human ALR oxidase inhibition via reduced H2O2; actives 3.8% (n = 290,000); purified ALR, DTT oxidation, H2O2 HRP-luminol luminescence; inhibition, % (no concentration beside the values); AID 485317;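 active = mean replicate inhibition above about 79%, with every replicate also reaching it, limit read from the data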
Target sequence (P55789 whole entry, looked up): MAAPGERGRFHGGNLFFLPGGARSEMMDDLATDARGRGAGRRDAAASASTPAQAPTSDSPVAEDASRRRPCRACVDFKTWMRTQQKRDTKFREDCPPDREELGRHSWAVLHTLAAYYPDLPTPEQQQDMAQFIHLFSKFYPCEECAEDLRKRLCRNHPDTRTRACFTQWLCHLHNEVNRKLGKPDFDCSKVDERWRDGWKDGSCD
Rtt109 Vps75: inhibitors of Candida albicans Rtt109/Vps75 histone acetyltransferase; actives 0.16% (n = 330,000); Q5AAJ8; inhibition, % at 34.9 µM; purified Rtt109/Vps75, ThioGlo CoA-SH fluorescence, 4 h;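 active = inhibition of at least 50% in every replicate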
Target sequence (Q5AAJ8 whole entry, looked up): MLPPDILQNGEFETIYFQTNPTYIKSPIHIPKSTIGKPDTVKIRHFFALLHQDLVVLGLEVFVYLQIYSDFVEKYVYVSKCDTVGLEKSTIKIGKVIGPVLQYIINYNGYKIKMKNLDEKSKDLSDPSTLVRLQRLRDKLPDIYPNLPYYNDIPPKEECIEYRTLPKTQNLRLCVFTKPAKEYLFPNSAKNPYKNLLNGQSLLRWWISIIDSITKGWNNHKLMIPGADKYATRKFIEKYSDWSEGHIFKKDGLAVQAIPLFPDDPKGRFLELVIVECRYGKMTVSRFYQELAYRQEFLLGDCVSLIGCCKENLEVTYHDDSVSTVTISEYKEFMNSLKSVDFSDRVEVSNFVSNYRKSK
PRMT1 inh: PRMT1 (human) inhibition, primary screen. Q99873. recombinant PRMT1, activity-based probe fluorescence polarization. inhibition, % at 2.79 µM. actives 1.3% (n = 370,000);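 active = inhibition above about 21% made by adding two undisclosed values, limit read from the data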
Numbers stand for hits; – = inactive; · = no result given. Hits are enriched below; roughly 5.9% of the tested compounds scored in any of these assays.

SMILES	ABHD5 PLIN5 PPI	LANA-H2B inh	rCAG RNA binder	ALR H2O2 inh	Rtt109 Vps75	PRMT1 inh
O=C(Nc1cc(S(=O)(=O)Nc2ccccc2Cl)ccc1O)c1ccc(F)cc1F	–	–	–	–	–	–
OC(c1ccccc1)(c1ccccc1)C1CCN(CCCOc2ccc(-c3ccncc3)cc2)CC1	·	·	–	·	·	–
COc1ccc(N(CC(=O)Nc2cc(C)ccc2C)S(=O)(=O)c2c(C)noc2C)cc1	–	–	–	–	–	–
COCCCNC(=S)N1CCN(c2ccccc2)CC1	–	–	–	97	–	–
CCCN1C(=O)/C(=C/c2ccc(C)o2)NC1=S	·	–	·	·	·	·
Cc1ccc(NC(=O)CN2CCN(c3nc(-c4ccccc4)cs3)CC2)cc1C	·	·	–	·	·	–
CCCc1cc(=O)[nH]c(Nc2ccc(O)cc2)n1	–	–	–	99.0	–	–
Cc1ccc(-n2c(O)c(C=NCc3ccccn3)c3ccccc3c2=O)cc1C	–	–	–	–	62	–
COc1cc(/C=N/NC(=O)c2cccc(NC(=O)c3ccccc3Cl)c2)ccc1O	–	–	–	88	–	–
Cc1ccc(NC(=O)COC(=O)c2ccc(NC(=O)CC#N)cc2)cc1S(=O)(=O)N1CCOCC1	–	–	–	99	–	–
COc1cc(/C=N/NC(=O)c2ccc(CSc3nc4ccccc4[nH]3)cc2)ccc1O	–	–	–	99	–	–
Oc1ccc(Br)cc1-c1ccnn1-c1ccccc1	–	–	–	97	–	–
O=C(NNC1=NS(=O)(=O)c2ccccc21)c1ccc(Cl)cc1	–	–	–	89	·	–
COc1ccc([C@H]2CC(=O)C[C@@H](CCn3cc(-c4nccn4C)nn3)O2)cc1	–	·	–	·	·	–
O=C(CSc1ccccc1)NCCCN1CCOCC1	–	–	–	–	–	–
CCOc1cc(/C=C2\C(=O)N(c3nc(-c4ccc(Br)cc4)cs3)N=C2c2ccccc2)ccc1O	–	–	·	–	–	·
COc1ccc(OC)c(NC(=O)CN2C(=O)NC3(CCCc4ccccc43)C2=O)c1 (stereo not given)	–	·	–	·	–	–
COc1ccc(Cl)c(-c2cc(C(=O)Nc3ccccc3)[nH]n2)c1	–	·	–	·	·	–
Cc1ccc(NC(=O)CN2C(=O)NC3(CCCCC3C)C2=O)cc1S(=O)(=O)N1CCCCC1 (stereo not given)	–	55	–	–	–	–
Cc1cccc(N2CCC(N=CN(C)C)=N2)c1	–	–	–	99	·	–
CCOC(=O)NC(=O)COC(=O)CCCSc1nc2ccccc2s1	–	–	–	92.9	–	–
CSCC[C@H](NC(=O)N1CCn2c1nc1ccccc12)C(=O)N1CCCCC1	–	–	–	98	–	–
CCNc1ccccc1CP(=O)(c1ccccc1)c1ccccc1O (stereo not given)	·	–	–	–	·	75
CCC(C)NC(=O)CSc1ccc(NC(C)=O)cc1 (stereo not given)	–	–	–	–	–	–
N/C(=N\OC(=O)C1CCCCC1)c1cccc([N+](=O)[O-])c1	–	14.6	·	–	–	·
SMILES	ABHD5 PLIN5 PPI	LANA-H2B inh	rCAG RNA binder	ALR H2O2 inh	Rtt109 Vps75	PRMT1 inh
CN1CC=C2C(C#N)=C(N)C(C#N)(C#N)[C@H](c3ccoc3)[C@H]2C1	–	18	·	–	–	·
NC(=O)c1sc2nc(-c3ccccc3)ccc2c1N	–	–	–	–	–	–
CC(C)N(Cc1nccn1C)C(=O)CC1C(=O)NCCN1Cc1ccccc1C(F)(F)F (stereo not given)	–	13	–	–	–	–
O=C(Nc1ccc2c(c1)OCCO2)Nc1ccc2c(c1)OCO2	–	–	–	–	–	–
NS(=O)(=O)c1ccc(N=C2C(=O)Nc3ccccc32)cc1	–	–	–	–	–	–
CC(COc1ccc(Br)cc1)CN1CCC(C(O)(c2ccccc2)c2ccccc2)CC1 (stereo not given)	·	·	–	·	·	–
Cc1ccccc1-c1nc2ccccc2c(=O)o1	–	·	–	·	·	–
Cc1cc(C)c(S(N)(=O)=O)c(C)c1N(C)S(=O)(=O)c1ccc(Cl)cc1	–	12.3	–	–	–	–
CCCCN(C)c1c(C)nc2ccc(C(=O)N(CC)CCN(C)C)cn12	–	·	–	·	·	–
C[C@H](NC(=O)c1cc2c(cn1)[nH]c1ccccc12)C(=O)O	–	–	–	98.3	–	–
O=C(Cn1nnc(-c2ccc(N3CCOCC3)cc2)n1)c1ccccc1	·	·	–	·	·	–
COC(=O)C[C@@H]1CC[C@@H]2[C@@H](COc3ccc(NC(=O)c4ccc(F)cc4)cc3C(=O)N2C)O1	·	·	–	·	·	–
Cc1ccc(-c2nc(SCC(=O)N(C)C3CCS(=O)(=O)C3)[nH]c2-c2ccc(C)cc2)cc1 (stereo not given)	–	–	–	97.8	–	–
O=C1C[C@@H](c2ccccc2)N=C2N(Cc3ccc4c(c3)OCO4)C/C(=C/c3ccccc3)N12	·	·	–	·	·	–
CCC[C@@H](O)c1cc2cc(OC)c(OC)cc2c(=O)o1	–	–	–	–	–	–
CN(C)c1ccc(NC(=O)Nc2ccc3snnc3c2)cc1	–	–	–	95	–	–
CC1(C)Cc2c(c(-c3ccco3)nc3sc4c(NCC5CCCO5)ncnc4c23)CO1 (stereo not given)	–	–	–	–	–	23
OC(c1cc(F)cc(Cl)c1)c1ncc(-c2ccccc2Cl)[nH]1 (stereo not given)	–	·	–	·	·	–
Cc1ccc(NC2CCCN(C(=O)c3c(C)noc3C)C2)cc1C (stereo not given)	–	–	–	95.4	–	–
CCOc1ccc2c(c1)c1nc3ccccc3nc1n2C	–	39	–	–	–	–
NC(=O)CSc1oc(-c2ccco2)nc1S(=O)(=O)c1ccc(Cl)cc1	–	–	·	–	–	·
O=C(c1cc(C2CCCCN2S(=O)(=O)Cc2ccccc2)on1)N1CCOCC1 (stereo not given)	–	·	–	·	·	–
Cc1ccccc1CNC(=O)C1CCCN(c2ncccn2)C1 (stereo not given)	·	·	–	·	·	–
COc1cccc(-c2nc(CS(=O)(=O)CC(=O)NCCCN3C(C)CCCC3C)c(C)o2)c1 (stereo not given)	–	–	–	–	–	–
COc1cc(Br)cc(CN2CCN(c3ncccn3)CC2)c1O	–	–	–	98.4	–	–
SMILES	ABHD5 PLIN5 PPI	LANA-H2B inh	rCAG RNA binder	ALR H2O2 inh	Rtt109 Vps75	PRMT1 inh
COCc1cccc(C2=CC(=O)C[C@H](c3ccc(F)cc3)C2)c1	–	–	–	–	–	–
CCN1C(=O)/C(=C\c2nc3ccccc3c(=O)n2-c2ccccc2)c2ccccc21	–	–	–	–	–	–
CCOC(=O)CSC1=NC(=O)/C(=C\c2ccc(Cl)cc2)S1	–	–	–	98.6	–	–
CCCS(=O)(=O)N1CCCC(C(=O)NCCCN(CC)c2cccc(C)c2)C1 (stereo not given)	–	–	–	99	–	–
CCN(CC)S(=O)(=O)c1ccc(N=Nc2c(C)[nH]n(C(N)=S)c2=O)cc1	–	–	–	95	–	–
C#CCN(C[C@H]1[C@H](OC(=O)Nc2cccs2)[C@H](OC(=O)Nc2cccs2)CN(C(=O)OC(C)C)N1C(=O)OC(C)C)S(=O)(=O)c1ccc(C)cc1	·	·	–	·	·	–
CC(C)Cn1c(CCCNC(=O)c2ccc(F)cc2)nc2ccccc21	–	11	–	–	–	–
Cc1c(Cc2ccccc2)c(=O)oc2cc(OCC(=O)N3CCC(C(=O)O)CC3)ccc12	–	–	–	93.4	–	–
